Experimental findings from ChEMBL document CHEMBL2218924, “A broad activity screen in support of a chemogenomic map for kinase signalling research and drug discovery” (Biochem J, 2013) are described below.

Test [1] deals with T1, Ephrin type-A receptor 3 (Homo sapiens) (UniProt P29320).
T1 sequence (whole entry): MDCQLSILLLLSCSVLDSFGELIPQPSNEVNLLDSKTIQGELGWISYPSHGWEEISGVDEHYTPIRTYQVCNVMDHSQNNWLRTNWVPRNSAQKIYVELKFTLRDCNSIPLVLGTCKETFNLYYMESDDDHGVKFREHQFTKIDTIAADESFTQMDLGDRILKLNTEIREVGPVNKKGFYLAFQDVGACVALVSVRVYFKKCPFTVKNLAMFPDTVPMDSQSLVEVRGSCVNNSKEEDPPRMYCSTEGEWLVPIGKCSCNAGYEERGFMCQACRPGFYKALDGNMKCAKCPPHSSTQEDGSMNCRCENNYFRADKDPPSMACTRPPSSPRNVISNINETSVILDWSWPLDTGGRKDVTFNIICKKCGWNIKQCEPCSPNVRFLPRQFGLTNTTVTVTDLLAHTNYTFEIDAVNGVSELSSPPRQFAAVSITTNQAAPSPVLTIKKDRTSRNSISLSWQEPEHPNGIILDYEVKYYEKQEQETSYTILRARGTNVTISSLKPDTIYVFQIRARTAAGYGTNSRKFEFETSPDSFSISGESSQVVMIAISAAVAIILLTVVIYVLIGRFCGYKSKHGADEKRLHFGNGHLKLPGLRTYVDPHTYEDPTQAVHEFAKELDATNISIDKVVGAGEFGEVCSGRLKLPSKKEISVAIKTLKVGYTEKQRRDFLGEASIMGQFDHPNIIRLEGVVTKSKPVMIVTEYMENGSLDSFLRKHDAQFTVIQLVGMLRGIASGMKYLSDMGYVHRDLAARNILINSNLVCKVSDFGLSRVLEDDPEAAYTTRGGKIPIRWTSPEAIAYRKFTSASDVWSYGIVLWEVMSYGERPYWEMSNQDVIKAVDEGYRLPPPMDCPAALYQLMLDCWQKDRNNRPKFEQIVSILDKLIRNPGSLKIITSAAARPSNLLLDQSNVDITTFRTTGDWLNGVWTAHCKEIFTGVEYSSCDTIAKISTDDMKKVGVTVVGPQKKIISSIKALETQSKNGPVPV
The settings on record: at 10 µM.

In test [2] the target is Ephrin type-A receptor 4 (Homo sapiens) (UniProt P54764). The settings on record: at 1 µM.
Test [3] has the same target. The settings on record: at 10 µM.
Test [4] concerns the target Ephrin type-A receptor 5 (Homo sapiens) (UniProt P54756). The settings on record: at 1 µM.
For test [5] the target is unchanged. The settings on record: at 10 µM.
Test [6] addresses Ephrin type-A receptor 7 (Homo sapiens) (UniProt Q15375). The settings on record: at 1 µM.
Test [7] shares this target. The settings on record: at 10 µM.
Test [8] concerns the target T2, Ephrin type-A receptor 8 (Homo sapiens) (UniProt P29322).
T2 sequence (whole entry): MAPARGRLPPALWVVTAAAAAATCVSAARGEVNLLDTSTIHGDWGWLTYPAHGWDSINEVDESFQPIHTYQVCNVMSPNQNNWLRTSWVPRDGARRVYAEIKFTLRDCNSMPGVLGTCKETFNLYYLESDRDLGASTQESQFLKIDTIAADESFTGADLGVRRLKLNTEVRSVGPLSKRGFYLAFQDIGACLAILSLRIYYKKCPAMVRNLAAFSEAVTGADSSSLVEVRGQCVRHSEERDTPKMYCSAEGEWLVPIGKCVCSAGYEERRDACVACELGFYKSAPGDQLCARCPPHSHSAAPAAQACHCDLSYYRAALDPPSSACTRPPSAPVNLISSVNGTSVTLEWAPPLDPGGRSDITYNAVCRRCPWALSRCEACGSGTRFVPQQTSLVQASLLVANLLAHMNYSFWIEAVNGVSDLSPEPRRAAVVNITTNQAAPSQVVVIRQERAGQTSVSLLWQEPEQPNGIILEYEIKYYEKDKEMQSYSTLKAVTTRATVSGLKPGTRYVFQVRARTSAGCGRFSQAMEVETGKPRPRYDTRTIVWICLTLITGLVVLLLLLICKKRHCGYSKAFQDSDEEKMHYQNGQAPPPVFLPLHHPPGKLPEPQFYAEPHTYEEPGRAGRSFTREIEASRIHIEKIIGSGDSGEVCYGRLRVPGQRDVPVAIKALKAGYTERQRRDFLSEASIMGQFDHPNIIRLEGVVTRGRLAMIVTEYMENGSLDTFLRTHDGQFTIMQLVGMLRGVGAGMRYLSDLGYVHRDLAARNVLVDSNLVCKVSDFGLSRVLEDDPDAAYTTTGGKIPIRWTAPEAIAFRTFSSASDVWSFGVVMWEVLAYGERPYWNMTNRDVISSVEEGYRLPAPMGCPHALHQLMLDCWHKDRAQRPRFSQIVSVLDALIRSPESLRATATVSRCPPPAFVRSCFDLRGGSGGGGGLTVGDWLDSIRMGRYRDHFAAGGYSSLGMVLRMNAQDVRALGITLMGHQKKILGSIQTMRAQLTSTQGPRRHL
The settings on record: at 1 µM.

Test [9] deals with T2, Ephrin type-A receptor 8 (Homo sapiens). The settings on record: at 10 µM.
Test [10] deals with T3, Ephrin type-B receptor 1 (Homo sapiens) (UniProt P54762).
T3 sequence (whole entry): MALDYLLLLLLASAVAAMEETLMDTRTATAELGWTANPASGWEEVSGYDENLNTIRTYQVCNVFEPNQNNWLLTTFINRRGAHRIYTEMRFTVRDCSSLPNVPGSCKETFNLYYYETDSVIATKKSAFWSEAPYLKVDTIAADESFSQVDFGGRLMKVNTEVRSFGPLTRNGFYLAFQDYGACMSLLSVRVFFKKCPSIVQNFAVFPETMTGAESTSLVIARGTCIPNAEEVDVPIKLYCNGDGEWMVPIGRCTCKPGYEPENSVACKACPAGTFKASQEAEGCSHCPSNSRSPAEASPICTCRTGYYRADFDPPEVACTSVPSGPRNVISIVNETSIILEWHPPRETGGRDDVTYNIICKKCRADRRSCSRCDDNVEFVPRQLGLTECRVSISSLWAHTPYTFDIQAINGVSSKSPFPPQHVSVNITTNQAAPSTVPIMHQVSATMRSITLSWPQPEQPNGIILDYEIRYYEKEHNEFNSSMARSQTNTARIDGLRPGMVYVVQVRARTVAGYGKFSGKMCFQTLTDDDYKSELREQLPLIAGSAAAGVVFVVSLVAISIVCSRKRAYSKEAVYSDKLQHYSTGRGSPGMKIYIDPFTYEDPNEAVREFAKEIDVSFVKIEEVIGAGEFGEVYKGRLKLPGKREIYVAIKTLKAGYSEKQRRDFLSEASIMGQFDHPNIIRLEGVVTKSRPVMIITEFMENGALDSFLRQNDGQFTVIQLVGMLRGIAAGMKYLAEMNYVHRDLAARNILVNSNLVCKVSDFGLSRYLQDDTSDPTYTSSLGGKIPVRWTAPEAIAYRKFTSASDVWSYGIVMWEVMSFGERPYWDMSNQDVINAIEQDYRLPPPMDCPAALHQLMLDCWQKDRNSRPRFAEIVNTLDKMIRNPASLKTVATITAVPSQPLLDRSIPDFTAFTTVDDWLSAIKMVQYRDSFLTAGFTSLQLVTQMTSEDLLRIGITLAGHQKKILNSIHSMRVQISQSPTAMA
The settings on record: at 1 µM.

Ephrin type-A receptor 4 (Homo sapiens), sequence (P54764 whole entry): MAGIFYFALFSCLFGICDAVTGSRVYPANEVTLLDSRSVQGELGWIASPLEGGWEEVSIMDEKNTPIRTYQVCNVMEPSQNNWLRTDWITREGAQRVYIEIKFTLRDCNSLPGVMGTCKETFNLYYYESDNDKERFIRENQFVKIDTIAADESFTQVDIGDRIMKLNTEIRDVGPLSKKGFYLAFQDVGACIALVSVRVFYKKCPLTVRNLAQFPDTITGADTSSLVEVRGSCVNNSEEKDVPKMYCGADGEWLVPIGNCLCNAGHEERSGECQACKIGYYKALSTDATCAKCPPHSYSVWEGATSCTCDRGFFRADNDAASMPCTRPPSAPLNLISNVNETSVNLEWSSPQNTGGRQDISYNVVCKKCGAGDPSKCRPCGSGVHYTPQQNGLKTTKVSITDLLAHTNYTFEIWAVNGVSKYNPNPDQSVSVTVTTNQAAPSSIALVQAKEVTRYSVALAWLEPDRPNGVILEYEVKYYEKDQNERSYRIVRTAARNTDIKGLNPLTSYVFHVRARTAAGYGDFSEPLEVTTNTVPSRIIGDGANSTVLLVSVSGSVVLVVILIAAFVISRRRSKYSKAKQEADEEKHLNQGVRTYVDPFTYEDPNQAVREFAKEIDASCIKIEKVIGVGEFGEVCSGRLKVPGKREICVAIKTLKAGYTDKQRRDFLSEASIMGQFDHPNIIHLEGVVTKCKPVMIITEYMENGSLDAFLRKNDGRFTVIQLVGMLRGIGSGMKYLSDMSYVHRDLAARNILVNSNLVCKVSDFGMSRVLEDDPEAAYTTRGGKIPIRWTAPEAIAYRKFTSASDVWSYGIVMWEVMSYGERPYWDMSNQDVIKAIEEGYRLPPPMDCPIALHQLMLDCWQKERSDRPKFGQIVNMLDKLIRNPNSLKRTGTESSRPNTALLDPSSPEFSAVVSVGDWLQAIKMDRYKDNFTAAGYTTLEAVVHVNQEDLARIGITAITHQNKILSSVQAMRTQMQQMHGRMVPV
Ephrin type-A receptor 5 (Homo sapiens), sequence (P54756 whole entry): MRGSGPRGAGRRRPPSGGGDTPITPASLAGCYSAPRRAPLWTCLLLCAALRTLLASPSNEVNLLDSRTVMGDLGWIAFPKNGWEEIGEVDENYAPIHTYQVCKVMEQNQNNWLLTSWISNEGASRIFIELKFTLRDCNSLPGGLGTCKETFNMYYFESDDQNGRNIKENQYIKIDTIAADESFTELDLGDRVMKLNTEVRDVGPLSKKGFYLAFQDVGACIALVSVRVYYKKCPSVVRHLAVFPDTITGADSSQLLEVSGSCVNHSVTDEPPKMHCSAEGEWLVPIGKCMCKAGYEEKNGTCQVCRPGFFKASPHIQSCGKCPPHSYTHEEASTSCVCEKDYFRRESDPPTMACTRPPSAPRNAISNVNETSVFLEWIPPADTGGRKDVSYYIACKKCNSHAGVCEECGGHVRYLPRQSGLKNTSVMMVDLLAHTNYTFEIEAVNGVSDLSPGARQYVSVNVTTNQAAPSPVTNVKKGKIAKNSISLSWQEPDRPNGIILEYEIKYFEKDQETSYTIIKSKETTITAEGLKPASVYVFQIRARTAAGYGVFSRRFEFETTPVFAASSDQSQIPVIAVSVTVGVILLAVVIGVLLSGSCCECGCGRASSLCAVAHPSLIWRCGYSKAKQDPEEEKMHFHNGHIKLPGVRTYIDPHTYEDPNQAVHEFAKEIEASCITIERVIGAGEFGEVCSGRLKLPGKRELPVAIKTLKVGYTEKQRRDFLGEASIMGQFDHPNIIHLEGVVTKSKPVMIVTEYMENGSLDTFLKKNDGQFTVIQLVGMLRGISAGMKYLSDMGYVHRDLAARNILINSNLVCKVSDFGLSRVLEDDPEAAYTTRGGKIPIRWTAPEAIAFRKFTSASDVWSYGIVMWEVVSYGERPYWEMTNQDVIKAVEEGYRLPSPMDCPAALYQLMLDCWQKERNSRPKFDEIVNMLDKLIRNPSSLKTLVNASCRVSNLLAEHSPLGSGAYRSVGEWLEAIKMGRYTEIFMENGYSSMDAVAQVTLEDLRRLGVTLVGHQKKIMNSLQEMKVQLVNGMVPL
Ephrin type-A receptor 7 (Homo sapiens), sequence (Q15375 28-998 limits assumed): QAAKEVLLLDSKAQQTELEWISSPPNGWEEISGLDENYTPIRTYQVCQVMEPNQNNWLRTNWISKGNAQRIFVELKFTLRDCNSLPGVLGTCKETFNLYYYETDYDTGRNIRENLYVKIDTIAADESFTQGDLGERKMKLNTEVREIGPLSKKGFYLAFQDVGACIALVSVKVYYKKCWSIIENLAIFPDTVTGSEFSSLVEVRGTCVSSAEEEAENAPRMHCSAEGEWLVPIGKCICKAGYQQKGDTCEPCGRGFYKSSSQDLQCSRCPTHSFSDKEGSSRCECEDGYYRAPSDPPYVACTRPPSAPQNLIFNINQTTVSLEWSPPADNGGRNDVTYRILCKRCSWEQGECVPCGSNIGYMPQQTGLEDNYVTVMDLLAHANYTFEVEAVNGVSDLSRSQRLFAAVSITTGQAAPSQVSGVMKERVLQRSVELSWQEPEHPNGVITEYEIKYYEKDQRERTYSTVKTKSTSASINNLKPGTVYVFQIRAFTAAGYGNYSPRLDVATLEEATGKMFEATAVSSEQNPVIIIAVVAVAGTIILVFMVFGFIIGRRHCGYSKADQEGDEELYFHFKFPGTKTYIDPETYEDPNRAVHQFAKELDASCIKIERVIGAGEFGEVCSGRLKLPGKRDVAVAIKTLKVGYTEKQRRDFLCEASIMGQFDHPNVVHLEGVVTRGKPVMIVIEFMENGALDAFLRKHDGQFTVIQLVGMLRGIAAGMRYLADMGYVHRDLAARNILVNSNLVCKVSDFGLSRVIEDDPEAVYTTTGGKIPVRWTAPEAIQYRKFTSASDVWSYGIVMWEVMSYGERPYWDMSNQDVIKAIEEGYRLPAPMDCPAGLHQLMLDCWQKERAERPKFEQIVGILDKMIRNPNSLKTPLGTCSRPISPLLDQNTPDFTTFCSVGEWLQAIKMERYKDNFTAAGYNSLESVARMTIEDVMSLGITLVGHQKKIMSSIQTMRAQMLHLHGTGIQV

Usually residual activity stands for the signal under treatment as a percentage of the control signal. With `CCN(CC)CCCCN1c2ccccc2Oc2ccc(Cl)cc21`, the residual activity in [1] was 97%; in test [2] it was 116%; in [3], 100%; in [4] it was 108%; in test [5] it was 113%; in [6], 105%. Further, the residual activity in [7] is 103%; in test [8], 98%; in test [9] it was 114%; in [10], 100%.
